S1P2 blocker – blocks the human S1P2 receptor; O95136; cell-based S1P2 antagonist assay, inhibition at 5 uM; inhibition, % at 5 µM; 97,000 tested, 0.21% active; AID 736; in the data active = inhibition above about 45%;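 also: CRE beta-lactamase reporter cells expressing human S1P2 stimulated with S1P; 0% = agonist at EC80 alone and 100% = agonist plus reference antagonist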
Target sequence (O95136 whole entry, looked up): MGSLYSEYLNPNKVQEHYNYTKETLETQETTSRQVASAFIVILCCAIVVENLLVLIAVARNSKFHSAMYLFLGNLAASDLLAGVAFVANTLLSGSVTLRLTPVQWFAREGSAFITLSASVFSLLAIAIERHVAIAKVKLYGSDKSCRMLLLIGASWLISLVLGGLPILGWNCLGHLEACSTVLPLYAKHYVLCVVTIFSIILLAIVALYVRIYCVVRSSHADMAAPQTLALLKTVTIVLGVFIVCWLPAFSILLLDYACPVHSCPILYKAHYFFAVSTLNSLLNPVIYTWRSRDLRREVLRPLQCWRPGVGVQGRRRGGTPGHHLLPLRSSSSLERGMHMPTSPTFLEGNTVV
GALR2 agonist – GALR2 (human) receptor agonism; O43603; 140,000 tested, 0.48% active; AID 803; GALR2-expressing cells, agonist activation read-out; activation, % (no concentration beside the values); in the data active = activation above about 5%, passing the limit was not always enough;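 also: 0% = vehicle buffer wells and 100% = reference agonist at full effect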
PostGolgi yeast – growth inhibition of a yeast mutant, post-Golgi transport screen; post-Golgi transport phenotypic cell assay; 98,000 tested, 0.9% active; AID 739; inhibition, % at 10 µM;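 also: yeast cells grown in 1536-well plates; yeast grown about 18 h at 30C before absorbance read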
GALR2 antag – antagonists of human galanin receptor 2 (GALR2); GALR2-expressing cells, antagonist mode; AID 828; 140,000 tested, 0.39% active; inhibition, % at 4 µM; in the data active = inhibition above about 27%;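 also: cells stimulated with galanin 1-16 at roughly its EC80; 0% = agonist challenge control and 100% = basal control without agonist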
PostGolgi ctrl – yeast control strain growth, post-Golgi counter-screen | inhibition, % at 10 µM | efflux-deficient yeast background strain, growth absorbance A615, 16 h | 98,000 tested, 5% active
S1P2 ag – agonists of human S1P2 receptor. S1P2-expressing cell line, agonist reporter read-out. activation, % at 4.5 µM. 97,000 tested, 0.46% active; in the data active = activation above about 16%;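 also: 0% = vehicle low control and 100% = maximal reference agonist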
Active calls of the source: *; . = no result given. The full list was thinned out, with hits kept by preference. Rule as the data show it, unless noted: active = inhibition above about 30%; inactive = the rest.

SMILES	S1P2 blocker	GALR2 agonist	PostGolgi yeast	GALR2 antag	PostGolgi ctrl	S1P2 ag
CC1=NN(C(N)=S)C(=O)C1N=Nc1ccc(C)cc1C (configuration not stated)	-7	0	6	-6	27	-2
CCOC(=O)c1sc(=S)n(C)c1NC(=O)c1ccccc1Cl	.	0	.	2	.	.
CCc1nc(SCC(=O)N2CCN(c3ccccc3)CC2)c2oc3ccccc3c2n1	-32	-2	-3	-2	33*	0
O=C1/C(=C/c2ccc([N+](=O)[O-])cc2)C=C(c2ccccc2)N1c1ccccc1	1	-2	-3	-1	4	-2
C=CCN1C(=O)N(/C=C/C)c2cccc3cccc1c23	1	0	4	-5	30*	-2
CC(C)c1ccc(/C=C/C(=O)NC2=NCCS2)cc1	-2	-2	3	-14	33*	2
Brc1ccccc1-c1nnc(COc2cccc3cccnc23)o1	-29	-4	9	-7	33*	0
O=S1(=O)C=C(Sc2nc3cc(Cl)ccc3o2)c2ccccc21	94*	-1	14	10	39*	-11
Cc1cc(C)[n+](-c2ccc(C(C)C)cc2)c2[nH]c(=O)[nH]c(=O)c12	.	-1	.	2	.	.
Fc1cccc(Cl)c1CSc1nnc(COc2cccc3cccnc23)o1	1	-3	4	-8	62*	-1
CCOc1ccccc1NC(=S)N(Cc1cc2ccc(C)cc2[nH]c1=O)CC1CCCN1CC (configuration not stated)	.	-1	.	-2	.	.
CC1CC(NC(=O)N(C)C)N(C)C(=O)N1 (configuration not stated)	.	-2	.	0	.	.
CCOc1ccc2nc(NC(=O)C3CCCN(S(=O)(=O)c4cccs4)C3)sc2c1 (configuration not stated)	12	-1	75*	7	48*	-4
O=C(c1noc2c1CCCC2)N1CCN(c2ccc(F)cc2)CC1	0	-3	4	9	34*	-3
CCCCC1=C([O-])C2N=CC=CC2=[N+](c2ccccn2)C1=O (configuration not stated)	.	-1	.	-20	.	.
Cc1nn(-c2ccccc2)c(C)c1/C=N/NC(=O)c1cccs1	.	0	.	6	.	.
C=CCOC(=O)C1=C(C)NC(SCC(=O)Nc2ccccc2)=C(C#N)C1c1ccco1 (configuration not stated)	9	-2	12	-2	3	-7
CCc1nc(N)c(C#N)c(-c2ccccc2OC)c1C	-2	-1	31*	3	4	-5
CCn1c(COc2ccccc2Cl)nnc1SCC(=O)Nc1ncccc1C	.	0	.	-8	.	.
N#CC(C#N)=C(Nc1ccc(F)cc1)SCc1cccc(F)c1	.	-2	.	18	.	.
CCC(C)NC(=O)C1CCN(S(=O)(=O)N2CCCC2)CC1 (configuration not stated)	.	-2	-10	9	31*	.
C=CCN(C(=O)c1cccc(S(=O)(=O)N2CCN(C)CC2)c1)c1nc(-c2ccccc2)cs1	-6	-1	35*	-19	22	2
Cn1c(=O)c2c(nc(CN3CCc4ccccc4C3)n2Cc2cccc(Cl)c2)n(C)c1=O	.	0	5	0	33*	.
O=[N+]([O-])c1ccc(O)c(-c2nc(-c3ccccc3)c(-c3cccs3)[nH]2)c1	-29	0	14	3	45*	-2
Cc1ccc(-c2ccc(=O)n(CC(=O)NCCCN3CCCCC3C)n2)cc1 (configuration not stated)	-2	-2	-8	2	9	-3
SMILES	S1P2 blocker	GALR2 agonist	PostGolgi yeast	GALR2 antag	PostGolgi ctrl	S1P2 ag
c1nc(NCC2CCCO2)c2[nH]cnc2n1 (configuration not stated)	6	-1	.	0	.	-7
CCOC(=O)c1cc2ccc(OC(=O)c3ccco3)cc2oc1=O	-243	209*	2	-78	7	150*
COc1ccc(-c2cc(C(F)(F)F)nc(-n3cc(Cl)cn3)n2)cc1	-8	-2	12	-8	41*	-6
O=C(O)/C=C/C(=O)NNC(=O)c1cccc(Br)c1	.	-2	.	12	.	.
COc1cccc(-c2cc(C(=O)Nc3cc(C)on3)no2)c1	8	6.2*	2	-6	0	-5
COC(=O)c1cc2c(=O)n3ccccc3nc2n(C(C)C)c1=N	-32	17*	.	-4	.	19*
CCC(C)N=C1CC(C)(C)CC(=O)/C1=C(/O)Cc1ccccc1 (configuration not stated)	.	-1	.	0	.	.
CCOC(=O)COc1c(OC)cc(Cl)cc1C1Nc2ccccc2C(=O)N1c1cccc(C)c1 (configuration not stated)	0	-3	-12	-2	20	-3
CC1(C)C=C(c2ccc(C=O)s2)CC(C)(C)N1	1	-1	-2	4	3	-9
CCCn1c2ccccc2c2nnc(SCC(=O)OCC)nc21	-49	-2	4	-13	39*	7
Cc1cccc2c1NC(=O)/C2=C\C(=O)c1cccs1	25	-2	4	23	52*	-3
[O-][n+]1onc2c1CCc1nnc(-c3ccccc3)cc1-2	21	-2	3	2	32*	-12
[O-][N+]1=c2ccc(Nc3ccccc3)cc2=NC12CCCCC2	48*	-3	-11	12	5	-11
C(=N\n1cnnc1)/c1cn(Cc2ccccc2)c2ccccc12	.	-2	-2	7	16	.
COc1cccc(C2=CC(c3ccc(N(C)C)cc3)n3ncnc3N2)c1 (configuration not stated)	-8	1	-1	8	8	-1
CCc1cccc(C)c1NC(=O)CO/N=C(\C)c1cc2ccccc2o1	.	-1	.	-13	.	.
Cc1ccc2nc(NC(=O)CCNS(=O)(=O)c3ccc(Br)s3)sc2c1	-15	-2	4	-6	42*	-8
O=C(/C=C/c1ccccc1)/C=C/c1ccccc1	.	-1	.	1	.	.
CSc1ccc(S(=O)(=O)Nc2ccc3c4c(cccc24)CC3)cc1	17	-1	23	-5	66*	-3
O=C(N/N=C/c1cccc(Oc2ccccc2)c1)c1ccccc1Br	-11	-1	-4	-3	33*	-2
O=[N+]([O-])c1ccc(N/N=C/c2c[nH]c3ccccc23)c(S(=O)(=O)Nc2ccc(Cl)cc2)c1	10	-2	86*	2	24	-5
Cc1cccc(OCC(=O)N/N=C/c2cn[nH]c2-c2ccc(Cl)c(Cl)c2)c1	11	1	-5	-8	38*	-8
O=C(COc1ccc(Cl)cc1Cl)NCCC1=CCCCC1	8	-1	-18	3	48*	-2

Compound activity: PubChem, several laboratories
